# In the supplement of paper PMC12350171:
# Counter-ions that a name gives are not always drawn. A number with no mark means an inactive call.
# Legend:
# Conditions in all cases: 20 µM
# [1] = system: Haemophilus parainfluenzae; assay: growth AUC normalised to DMSO control (fraction of control); higher = less growth inhibition, active = hit call of the paper
# Summary of the method: (§1)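 For the AUC endpoint, growth curves were integrated by the trapezoidal rule up to the exponential-to-stationary transition and normalised to DMSO controls on the same plate. The curves came from OD578 readings taken hourly for 24 h, in three biological replicates. Pathogens had been passaged anaerobically twice and inoculated at an OD578 of 0.01 into pre-reduced mGAM plates carrying 20 μM compound and 1% DMSO, sealed with breathable membranes. Medium for Haemophilus parainfluenzae also contained hemin and NAD.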
# [2] = system: Salmonella enterica typhimurium; assay: as above
# Summary of the method: as §1
# Shigella flexneri = assay: as above
# Summary of the method: as §1
# Vibrio cholerae = assay: as above
# Summary of the method: as §1
# [3] = system: Yersinia pseudotuberculosis; assay: as above
# Summary of the method: as §1
# P. vulgatus RND KO = assay: growth AUC normalised to DMSO control (median) (fraction of control); higher = less growth inhibition, active = hit call of the paper
# Summary of the method: (§2)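 Area under the growth curve, calculated by the trapezoidal rule up to entry into stationary phase, was normalised to vehicle wells on the same plate. Strains had been passaged twice overnight without oxygen and then grown in mGAM in 96-well plates from OD578 0.01, each with an approved-drug library compound at 20 μM in 1% DMSO. OD578 was read hourly over 24 h in an anaerobic incubator, and the median of three biological replicates is given.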
# P. vulgatus WT = assay: as above
# Summary of the method: as §2
# [4] = system: S. enterica typhimurium WT; assay: as above
# Summary of the method: as §2
# [5] = system: S. enterica typhimurium tolC KO; assay: as above
# Summary of the method: as §2
# 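For growth AUC normalised to DMSO control (median) in this document: active when median AUC fell below 0.1.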
Compound,growth AUC normalised to DMSO control [1],growth AUC normalised to DMSO control [2],growth AUC normalised to DMSO control (Shigella flexneri),growth AUC normalised to DMSO control (Vibrio cholerae),growth AUC normalised to DMSO control [3],growth AUC normalised to DMSO control (P. vulgatus RND KO),growth AUC normalised to DMSO control (P. vulgatus WT),growth AUC normalised to DMSO control [4],growth AUC normalised to DMSO control [5]
CN1CCN(C(=O)OC2c3nccnc3C(=O)N2c2ccc(Cl)cn2)CC1 (stereo not drawn) [Zopiclone],1.01,0.996,1,0.998,0.996,0.999,1.01,0.994,0.999
CC(C)(C)NCC(O)c1ccccc1Cl (stereo not drawn) [Tulobuterol hydrochloride],1,1,1.01,1.03,0.893,0.991,1.01,0.99,1.01
C[N+]12CCC(CC1)C(OC(=O)C(O)(c1ccccc1)c1ccccc1)C2 (stereo not drawn) [Clidinium bromide],0.998,0.969,0.975,0.99,0.999,1.03,0.999,1.02,0.997
CC(=O)O[C@H]1C[C@@H]2CC[C@@H]3[C@H](CC[C@@]4(C)[C@H]3C[C@H]([N+]3(C)CCCCC3)[C@@H]4OC(C)=O)[C@@]2(C)C[C@@H]1[N+]1(C)CCCCC1 [Pancuronium bromide],1.04,1.01,1.05,1.04,1,1.01,1.04,1.03,1.01
CC[C@@H](CO)NC(=O)[C@@H]1C=C2c3cccc4[nH]cc(c34)C[C@H]2N(C)C1 [Methylergometrine maleate],0.997,0.985,0.966,1.01,0.998,0.975,0.952,0.993,1
CNCC(O)c1ccc(O)cc1 (stereo not drawn) [Synephrine],1.04,1.01,1.05,1.03,1.01,0.984,0.984,1,0.999
C[N+]1(C)CCCC(OC(=O)C(O)(c2ccccc2)c2ccccc2)C1 (stereo not drawn) [Mepenzolate bromide],0.915,1.01,0.986,0.947,1,1.02,1.05,1.01,0.996
CN1[C@@H]2CC[C@H]1C[C@@H](OC(=O)C(CO)c1ccccc1)C2 (stereo partly drawn) [Atropine sulfate monohydrate],1.06,1.01,1.06,1.03,1,1.04,1.07,1.01,0.987
CC(CCc1ccccc1)NC(C)C(O)c1ccc(O)cc1 (stereo not drawn) [Nylidrin],0.988,0.987,0.994,0.983,0.993,1,0.998,1,0.991
CC(NC(C)(C)C)C(=O)c1cccc(Cl)c1 (stereo not drawn) [Bupropion hydrochloride],1.01,1,1.05,1.05,1.01,1.03,1.03,0.996,1
O=C(NCNC(=O)NC1C(=O)NC(=O)N1CO)NC1C(=O)NC(=O)N1CO (stereo not drawn) [Imidurea],0.992,1,0.995,1.01,1,0.991,1.01,0.998,0.996
CN1C[C@H](CNC(=O)OCc2ccccc2)C[C@@H]2c3cccc4c3c(cn4C)C[C@H]21 [Metergoline],0.925,0.979,0.973,0.893,0.993,0.886,0.885,0.992,0.895
C[C@]12CCC(=O)C(O)=C1CC[C@@H]1[C@@H]2CC[C@]2(C)C(=O)CC[C@@H]12 [Formestane],1.01,1.03,1,1.01,0.997,0.976,0.982,0.997,0.927
CN(C)[C@@H]1C(=O)C(C(N)=O)=C(O)[C@@]2(O)C(=O)C3=C(O)c4c(O)ccc(Cl)c4[C@@](C)(O)[C@H]3C[C@@H]12 [Chlortetracycline hydrochloride],0.0445 (active),0.00172 (active),0.0163 (active),0.0321 (active),0.0311 (active),0.0183 (active),0.0152 (active),0.00367 (active),0.00506 (active)
COc1ccc(CN2CCNCC2)c(OC)c1OC [Trimetazidine dihydrochloride],1.02,0.989,1.03,1.02,1.01,1.01,1.01,0.997,0.994
NC(=O)C[S+]([O-])C(c1ccccc1)c1ccccc1 (stereo not drawn) [Modafinil],1,0.994,0.982,0.998,0.998,1,0.993,1,0.976
C[C@]12CC[C@H]3[C@@H](CCC4=CC(=O)CC[C@@H]43)[C@@H]1CC[C@@H]2O [Nandrolone],1.99,0.995,0.981,0.967,0.981,0.999,1.03,1.01,0.981
CN(C)C(=O)Oc1cccc([N+](C)(C)C)c1 [Neostigmine bromide],1,1,0.994,1.01,0.916,1,0.997,1,1.01
Oc1ccc2c3c1O[C@H]1[C@@H](O)CC[C@@]4(O)[C@@H](C2)N(CC2CCC2)CC[C@]314 [Nalbuphine hydrochloride],0.982,0.984,0.974,0.984,0.905,0.997,0.966,0.988,0.995
CC(C)C[C@H]1C(=O)N2CCC[C@H]2[C@]2(O)O[C@](NC(=O)[C@@H]3C=C4c5cccc6[nH]c(Br)c(c56)C[C@H]4N(C)C3)(C(C)C)C(=O)N12 [Bromocryptine mesylate],1,1,0.996,0.996,1.03,1.01,1.03,1.02,0.994
"CC(=O)OCC1=C(C(=O)O)N2C(=O)[C@@H](N)[C@H]2SC1 [Cephalosporanic acid, 7-amino]",0.942,0.999,0.987,0.968,0.99,0.0227 (active),0.0158 (active),1,0.983
CCCC(C)C1(CC)C(=O)NC(=O)NC1=O (stereo not drawn) [Pentobarbital],1.02,1.01,1.05,0.999,0.986,1.05,1.06,1.01,0.999
CCCN1C[C@H](CSC)C[C@@H]2c3cccc4[nH]cc(c34)C[C@H]21 [Pergolide mesylate],1,0.998,0.959,0.956,1.01,0.986,0.956,0.995,0.974
CO[C@]12C[C@@H](COC(=O)c3cncc(Br)c3)CN(C)[C@@H]1Cc1cn(C)c3cccc2c13 [Nicergoline],1.03,1.01,1,0.996,1,0.933,0.948,1,0.942
C=C(C)[C@@H]1[C@H]2OC(=O)[C@@H]1[C@]1(O)C[C@H]3O[C@]34C(=O)O[C@H]2[C@]14C [Picrotoxinin],1,1,0.96,1,0.997,1.03,1.03,1.02,1.02
CN1C(=O)CCS(=O)(=O)C1c1ccc(Cl)cc1 (stereo not drawn) [Chlormezanone],1.02,1,0.992,1.01,0.995,1.03,1.02,1,1
C[N+]1(C)CCOC(O)(c2ccc(-c3ccc(C4(O)C[N+](C)(C)CCO4)cc3)cc2)C1 (stereo not drawn) [Hemicholinium bromide],0.977,1,1.03,1.06,1.03,1,1.02,1.01,1
